60 sequences from the OligoGym collection can be followed below.

Some targets named below: STX12; SULT1A2; SYT2; TAS1R2; TAS2R31; TBC1D10A; TBC1D7; TC2N; TCL1B; TCTN3; TCEANC2; TCERG1.
Holding throughout (experiment): pooled miR-30 sensor sort-seq; sequence = guide strand
Conditions in all cases: shRNA
Also: reference of the scale not given here.

TTTTCTGATAGTAAGCAGCTCG registered a sensor-assay potency score (higher = more potent) with STX12 of 0.207.

As for TGAGGTCCACAGTCTCCTCTGG, the sensor-assay potency score (higher = more potent) with SULT1A2 is -0.796.

Sequence TTATTCTGGAGCCTCTTGGTCA gave a sensor-assay potency score (higher = more potent) in the assay with SULT1A2 of -0.61.

As to TTTCTGAATCTGCTCGAAGGGG, the sensor-assay potency score (higher = more potent) in the assay with SYT2 was -0.751.

On to TTGTCTCGCAGCTCATCGCTGA, for which, in the assay with TAS1R2, the sensor-assay potency score (higher = more potent) was -0.453.

On to AATAGAACCACTACCACACTGG, for which the sensor-assay potency score (higher = more potent) in the assay with TAS2R31 was 0.475.

Regarding TTGTTGAGCATGTCCAGCCACT, the sensor-assay potency score (higher = more potent) in the assay with TBC1D10A is -1.14.

Sequence TAGGCAGACATGAAGGTGCAGA showed a sensor-assay potency score (higher = more potent) in the assay with TAS1R2 of -0.389.

In turn, TTCTTTTCTTCAACTCCACGAA displayed a sensor-assay potency score (higher = more potent) in the assay with TBC1D7 of -0.5.

In the case of TTGTGCTTCTTGGCCATCCATT, the sensor-assay potency score (higher = more potent) with TBC1D10A is -1.02.

TTCTTTTGTCCGTACAATCTCT came in with a sensor-assay potency score (higher = more potent) in the assay with TAS2R31 of -0.58.

In the assay with TBC1D10A, ATCGCCTCCAGTTTCTCGCTGT returned a sensor-assay potency score (higher = more potent) of -0.233.

On to TAACAGCAAAAAACATAGCAGG, for which the sensor-assay potency score (higher = more potent) with TAS2R31 was -0.785.

Turning to TTCTGCTGTAACTTCACCTTGC, the sensor-assay potency score (higher = more potent) with TBC1D10A is 0.827.

As for TTTTACACAAAGAACACCCCAC, in the assay with TBC1D10A, the sensor-assay potency score (higher = more potent) was determined as 0.708.

Turning to TTCATCTTCAGTGTGGTTGAGG, in the assay with TAS1R2, the sensor-assay potency score (higher = more potent) is -0.161.

Regarding TCTCATAATATACTGAACGAAA, the sensor-assay potency score (higher = more potent) in the assay with TBC1D7 was -1.27.

TTGCAGGTATAGCTCTGGCTGG returned a sensor-assay potency score (higher = more potent) in the assay with TAS1R2 of -1.05.

In the case of TAGACCGCAGAGTACACGCTGT, the sensor-assay potency score (higher = more potent) with TAS1R2 was -0.157.

Take TTACGATACATCATCACCTTGG: the sensor-assay potency score (higher = more potent) with TBC1D7 came to 0.3.

With TAGCACACATCCACGATCTCAT, in the assay with TAS1R2, the sensor-assay potency score (higher = more potent) amounted to 0.125.

Regarding TTCTGCATCCAAGATAGCCTTG, the sensor-assay potency score (higher = more potent) with TBC1D10A was -0.737.

As to TAGAACCACTACCACACTGGAA, in the assay with TAS2R31, the sensor-assay potency score (higher = more potent) was -1.01.

For the sequence TCCAATAACAAATAGAACCACT, the sensor-assay potency score (higher = more potent) with TAS2R31 was -1.14.

In turn, TTGTTGATCTCCTCCACCGCAA showed a sensor-assay potency score (higher = more potent) with TAS1R2 of -0.437.

As to TTGAGCATGTCCAGCCACTTGG, in the assay with TBC1D10A, the sensor-assay potency score (higher = more potent) was -0.533.

With TAACTTCCCAGACTCCAGCTGA, in the assay with TBC1D7, the sensor-assay potency score (higher = more potent) is -0.346.

The sequence TACAGTCGCATCTGAAAGGTAC returned a sensor-assay potency score (higher = more potent) in the assay with TAS2R31 of -0.71.

In turn, TCACAGAAGAACATGTCCCAGA gave a sensor-assay potency score (higher = more potent) in the assay with TBC1D10A of -0.251.

TTAACAGCAAAAAACATAGCAG registered a sensor-assay potency score (higher = more potent) with TAS2R31 of -0.409.

Sequence TTTCTCGCTGTAGTAGCCGGGC showed a sensor-assay potency score (higher = more potent) with TBC1D10A of -0.648.

TTGCTCACGATCGCGTCTGAGC: in the assay with TBC1D7, the sensor-assay potency score (higher = more potent) is -1.01.

As for TTTTGTCCGTACAATCTCTTTC, in the assay with TAS2R31, the sensor-assay potency score (higher = more potent) was -0.469.

In the assay with TAS1R2, TTCATATTCATCTTCAGTGTGG returned a sensor-assay potency score (higher = more potent) of 0.0168.

As for TAGGACCACTCGTTATTCGGGC, in the assay with TAS1R2, the sensor-assay potency score (higher = more potent) was -0.986.

For the sequence TCAAGTATTGTTCAAACGCTTT, the sensor-assay potency score (higher = more potent) with TBC1D7 was -1.28.

TTGATCTTCCAAGTCAAGTTTC had a sensor-assay potency score (higher = more potent) with TAS2R31 of -0.849.

TTGGGGGCTGAGTCCTTCGGGG: the sensor-assay potency score (higher = more potent) in the assay with TBC1D10A was -1.22.

In the assay with TAS1R2, TAGAAGGTCATGCTGAGGGTGA had a sensor-assay potency score (higher = more potent) of -0.126.

TAGAAGAGGATCATGTAGCACT gave a sensor-assay potency score (higher = more potent) with TAS1R2 of -0.0652.

On to TTCACAGAAGAACATGTCCCAG, for which the sensor-assay potency score (higher = more potent) with TBC1D10A is -0.889.

TTACAGTCGCATCTGAAAGGTA returned a sensor-assay potency score (higher = more potent) with TAS2R31 of -0.265.

For TTGCTCAGCAGGCATATGCATG, in the assay with TBC1D10A, the sensor-assay potency score (higher = more potent) is -1.58.

In the case of ATAGGTGTCGCTGCTCACCAGC, in the assay with TAS1R2, the sensor-assay potency score (higher = more potent) was -0.83.

As to AAGAACACAATGCTCACTGTGG, in the assay with TBC1D7, the sensor-assay potency score (higher = more potent) is -0.247.

Turning to TTACTGTCTTCACTTATCCAAA, in the assay with TC2N, the sensor-assay potency score (higher = more potent) was -1.52.

Consider ATGCTGGGTTCATATCTGCTGC, for which the sensor-assay potency score (higher = more potent) with TCL1B is -1.39.

With TGTTAGGACCAGCTGCTCCATA, in the assay with TCL1B, the sensor-assay potency score (higher = more potent) was -1.25.

Turning to TTTCCCAGAAACTGGAATCCGC, the sensor-assay potency score (higher = more potent) with TCL1B was -0.902.

TTGAAGTGAATGATTCGCCTCC: the sensor-assay potency score (higher = more potent) in the assay with TCTN3 amounted to 0.789.

The sequence TATATCATCAGTCAGAGCCAAG gave a sensor-assay potency score (higher = more potent) with TCTN3 of -1.46.

As for TTGATCAGGAAGCTCCAGCATA, in the assay with TCEANC2, the sensor-assay potency score (higher = more potent) was -0.895.

Sequence TACATACTGATCAAACACCTGT had a sensor-assay potency score (higher = more potent) with TCERG1 of 0.349.

For the sequence TTGAGTTTCAGTTACCTGCAGG, the sensor-assay potency score (higher = more potent) with TCEANC2 is -0.555.

Sequence TCTGGATCCACAGACGGCCAGG gave a sensor-assay potency score (higher = more potent) with TCL1B of -1.15.

Turning to TTTTCTTCTTTAATTCTTGTAA, the sensor-assay potency score (higher = more potent) with TCEANC2 was -0.255.

TTAGAATCCATGAAAACTCTTG showed a sensor-assay potency score (higher = more potent) in the assay with TCTN3 of 0.212.

As for TTATTATCGTCTCTCTTCCGTT, the sensor-assay potency score (higher = more potent) with TCERG1 is -0.906.

On to TCTGCTATTTCCCAGAAACTGG, for which the sensor-assay potency score (higher = more potent) with TCL1B was -1.48.

TTGTCTACACAAACCCAGCTTG registered a sensor-assay potency score (higher = more potent) with TCTN3 of -0.828.
